Screening data (PubChem)
CFTR F508del cor: F508del CFTR correction, initial screen, CFBE line, single point | CFBE cells, YFP halide quenching; stimulated with forskolin plus potentiator P3; % fluorescence drop versus neutral controls | activity (quench increase), % at 7.58 µM | 0.36% of 350,000 active | AID 720511, 2013;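 active = mean added fluorescence quench of at least 8% versus neutral control, with both replicates also reaching 8%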;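 note: cells transiently co-express mutant CFTR-F508del with the halide-sensitive YFP; corrector assay measuring rescue of mutant channel to the surface after 24 h compound exposure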
ERAP1 HTS inh: human ERAP1 aminopeptidase inhibitors, primary screen, biochemical, single point, plate reader; recombinant ERAP1, Leu-AMC fluorescence, 60 min; inhibition, % at 10.7 µM; Endoplasmic reticulum aminopeptidase 1 (Homo sapiens), Q9NZ08; 0.15% of 340,000 active; AID 652197, 2013;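 active = mean replicate inhibition of at least 30%, or all replicates individually reaching that 30% level; inactive = mean below 30% and not every replicate reaching it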
Target sequence (Q9NZ08 whole entry, looked up): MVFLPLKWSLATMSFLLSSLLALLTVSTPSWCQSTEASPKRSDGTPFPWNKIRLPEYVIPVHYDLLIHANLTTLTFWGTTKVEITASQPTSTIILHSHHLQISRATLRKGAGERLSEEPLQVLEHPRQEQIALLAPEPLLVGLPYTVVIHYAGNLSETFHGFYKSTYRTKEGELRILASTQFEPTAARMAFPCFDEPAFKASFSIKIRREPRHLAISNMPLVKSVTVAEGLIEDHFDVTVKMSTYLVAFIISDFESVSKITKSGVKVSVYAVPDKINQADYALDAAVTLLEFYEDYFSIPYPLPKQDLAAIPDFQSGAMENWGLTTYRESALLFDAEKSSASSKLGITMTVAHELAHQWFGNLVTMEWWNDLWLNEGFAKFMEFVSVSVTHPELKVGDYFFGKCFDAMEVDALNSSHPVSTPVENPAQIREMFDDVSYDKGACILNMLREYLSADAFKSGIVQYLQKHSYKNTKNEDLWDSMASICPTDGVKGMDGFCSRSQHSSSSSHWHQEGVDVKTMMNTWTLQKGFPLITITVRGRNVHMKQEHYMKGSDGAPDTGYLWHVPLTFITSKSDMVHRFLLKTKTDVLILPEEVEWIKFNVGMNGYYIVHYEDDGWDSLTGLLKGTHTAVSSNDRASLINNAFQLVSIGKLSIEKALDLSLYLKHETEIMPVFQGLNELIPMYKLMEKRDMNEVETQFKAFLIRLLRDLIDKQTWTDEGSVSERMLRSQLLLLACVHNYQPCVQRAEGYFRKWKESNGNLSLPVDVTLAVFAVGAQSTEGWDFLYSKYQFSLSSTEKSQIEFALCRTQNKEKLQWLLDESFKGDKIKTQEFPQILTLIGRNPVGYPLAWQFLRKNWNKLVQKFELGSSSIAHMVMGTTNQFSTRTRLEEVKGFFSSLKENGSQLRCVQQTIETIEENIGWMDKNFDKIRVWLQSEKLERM
ARNT-TACC3 inh: disruptors of ARNT/TACC3 protein interaction, primary screen, biochemical, AlphaScreen, single concentration. Transforming acidic coiled-coil-containing protein 3 (Homo sapiens), Q9Y6A5. AlphaScreen His-ARNT PAS-B/GST-TACC3 binding, luminescence; TACC3 fragment carries E629A point mutation. inhibition, % at 9.99 µM. 0.66% of 390,000 active;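 active = mean inhibition of replicates at least 50% and at least half of replicates each reaching 50%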
Ecoli rRNA inh: reduced GFP signal of wild-type E. coli, primary screen, bacterial rRNA inhibitor project, GFP/RFP fluorescence, OD600, single point. E. coli WT GFP vs humanized-ribosome RFP mutants, 24 h; active compounds read low; DMSO median 0, no signal -100. GFP signal change (wild-type ribosome), % (no concentration beside the values). 1.6% of 350,000 active. AID 720706, 2013;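 active = significant combined selectivity score with lowered wild-type GFP, culture density cut under 30%, mutant RFP and density less affected; inactive = any of these conditions unmet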
PvdQ acylase: P. aeruginosa PvdQ acylase inhibitors, primary screen, biochemical, fluorescence, plate reader and imaging, single point; purified PvdQ acylase; AID 488965, 2010; PvdQ acylase [Pseudomonas aeruginosa LESB58]; inhibition, % at 10 µM; 0.063% of 340,000 active; in the data active = inhibition above about 30%, passing the limit was not always enough
A number is an active result; 0 = inactive; ? = inconclusive; - = no result given; ! = a repeat was not active. Rows were chosen to be rich in hits. Some 2.1% of all compounds tested hit in one or more screens of this group.

SMILES	CFTR F508del cor	ERAP1 HTS inh	ARNT-TACC3 inh	Ecoli rRNA inh	PvdQ acylase
CNC[C@@H]1Oc2ccc(NC(=O)Cc3cn(C)c4ccccc34)cc2CC(=O)N([C@@H](C)CO)C[C@H]1C	0	0	0	0	-
COCCN(C(=O)COC(=O)CNC(=O)c1cccs1)c1c(N)n(Cc2ccccc2)c(=O)[nH]c1=O	0	35	0	0	0
CC(=O)Nc1cccc(-c2ccnc3c2CC(C(=O)Nc2ccc4c(c2)OCO4)O3)c1 (stereo not given)	0	0	-	-21.9	-
COc1cccc(CN2CCC3(CC2)CN(S(C)(=O)=O)[C@H](CO)c2[nH]c4cc(OC)ccc4c23)c1	0	0	-	0	-
Cc1nnc(NC(=O)c2ccc3ccccc3c2)o1	-	-	52	-	0
CO[C@@H]1CN(C)C(=O)c2ccc(NC(=O)C3CC3)cc2OC[C@@H](C)N(Cc2cncnc2)C[C@@H]1C	0	-	-	0	-
CN(Cc1ccccc1)C1=CC(=[N+]2CCCC2)CC(C)(C)C1	0	0	0	-33	0
Cc1ccc(C2(c3ccccc3)NC(=O)N(CC(=O)NC3(C#N)CCCC3)C2=O)cc1C (stereo not given)	0	0	0	-28	0
COc1ccc(S(=O)(=O)Nc2ccc3c(c2)C(=O)N([C@@H](C)CO)C[C@H](C)[C@@H](CN(C)C(=O)Cc2ccccc2)OCCCC[C@@H](C)O3)cc1	0	0	0	0	-
O=C(CCC(F)(F)F)N1CCCC(N2CCN(c3cccc(Cl)c3)CC2)C1 (stereo not given)	0	0	0	-23	0
Cc1ccc2nc(NNC(=O)c3ccc(S(=O)(=O)N4CCc5ccccc5C4)cc3)sc2c1	8.3	0	0	0	0
Cc1occc1C(=O)N/N=C/c1c(O)ccc2ccccc12	10	0	-	0	0
CCCC(=O)N1CC2(CN(C)C2)c2c(n(C)c3cc(OC)ccc23)[C@H]1CO	0	0	-	0	-
Cc1ccc(N2C(=O)[C@@H]3[C@H](C2=O)C2c4ccccc4C=CN2[C@@H]3C(=O)c2ccco2)cc1 (stereo not given in full)	-	-	0	-	0
COc1ccc2c3c(n(C)c2c1)[C@H](CO)N(CC1CCCC1)CC31CCN(C(=O)CN(C)C)CC1	0	0	-	0	-
Cc1ccccc1CN1CCc2c(OCC(=O)N3CCCCC3)cccc2C1=O	0	0	0	-25.3	0
Cc1ccc(SC(C)C(=O)NCc2ccncc2)cc1 (stereo not given)	0	82	0	0	0
O=C(c1ccc2c(c1)CCN2S(=O)(=O)c1ccccc1)N1CCN(c2ccccc2F)CC1	0	0	0	-22	0
C[C@H]1CN([C@@H](C)CO)C(=O)Cc2cc(NC(=O)CCN3CCOCC3)ccc2O[C@@H]1CN(C)C(=O)NC1CCCCC1	0	0	0	0	-
NC(=O)c1sc(=S)n(-c2ccc(Br)cc2)c1N	0	-	0	-31	0
CC(=O)c1sc2nc(C)c3c(c2c1N)CCCC3	0	0	-	-33	-
O=C(Cn1cc(C(=O)C(F)(F)F)c2ccccc21)Nc1ccccc1F	-	0	0	0	0
CCCNC(=O)N1CC2(CN(S(=O)(=O)c3ccccc3)C2)c2c(n(C)c3cc(OC)ccc23)[C@H]1CO	0	0	-	0	-
Cc1ccc(S(=O)(=O)NCC(=O)N/N=C/c2ccccc2O)cc1	0	0	0	-31	0
COc1ccc2c3c(n(C)c2c1)[C@H](CO)N(C)CC31CCN(S(=O)(=O)c2cccc(C)c2)CC1	0	-	-	0	-
SMILES	CFTR F508del cor	ERAP1 HTS inh	ARNT-TACC3 inh	Ecoli rRNA inh	PvdQ acylase
COc1ccc(/C=C/C(=O)NCCNC(=O)c2ccccc2)cc1OC	0	0	0	-22.0	0
O=C(Nc1nnc(-c2ccncc2)o1)C1CCCCC1	-	0	0	0	0
O=C(Nc1nc(-c2ccccn2)cs1)c1ccc(-c2ccccc2F)o1	0	0	0	0	0
COc1ccccc1-c1ccc(/C=N/O)o1	0	0	-	-34.5	-
CCC(=O)Nc1cccc(NC(=S)NC(=O)c2cccc(C)c2)c1	-	0	0	-17	0
Cc1ccc(NC(=S)NCc2ccc3c(c2)OCO3)cc1C	-	0	0	0	0
CC(C)CCNc1c(-c2cccs2)nc2ccccn12	0	0	0	-26	0
Cc1cccc(C(=O)Nc2nnc(C3=COCCO3)o2)c1	0	0	55	0	0
CC1(C)Cc2c(c(-c3ccco3)nc3sc4c(NCCCO)ncnc4c23)CO1	0	0	-	0	0
O=C1CCCN1c1ccc(S(=O)(=O)N2CCCCC2)cc1	0	0	0	0	0
O=C(c1[nH]ncc1-c1cccc(Br)c1)C1CO1 (stereo not given)	11	0	0	0	0
O=C(c1cc(-c2ccccc2Cl)nc2ccccc12)N1CCN(c2ccccc2O)CC1	0	0	0	0	0
CC(C)CC#Cc1ccc2c(c1)O[C@H](CN(C)C)[C@@H](C)CN([C@H](C)CO)S2(=O)=O	0	0	-	0	-
COc1ccccc1OCCn1cc(/C=N/NC(=O)c2ccncc2)c2ccccc21	0	0	0	-27.9	0
CC(=O)NC(CC(=O)NCCOc1ccccc1F)c1ccccc1 (stereo not given)	0	36	0	0	0
C[C@H](CO)N1C[C@H](C)[C@@H](CN(C)Cc2ccncc2)OCCCC[C@H](C)Oc2ccc(NC(=O)CCC(F)(F)F)cc2C1=O	0	0	0	0	-
CC1CC(Nc2ccccc2)c2ccccc2N1C(=O)c1ccco1 (stereo not given)	0	-	0	-27.6	?
COCc1cn(CC[C@H]2CC[C@H](NC(=O)c3ccccc3)[C@@H](CO)O2)nn1	0	0	0	0	-
O=C(N[C@@H]1CC[C@H](CCNS(=O)(=O)c2ccc(Cl)cc2)O[C@H]1CO)c1cccnc1	0	0	0	0	-
CCN(C(=O)COC(=O)c1cc(-c2cccs2)nc2ccccc12)C1CCS(=O)(=O)C1 (stereo not given)	0	0	0	-22.6	0
Cn1c(-c2ccccc2)cnc1N	-	-	58	-	0
c1ccc(CSc2nccc(-c3ccco3)n2)cc1	0	0	-	-36	-
Cn1c(NC(=O)C[n+]2cc(-c3ccc(F)cc3)n3c2CCC3)cc(=O)n(C)c1=O	-	-	0	-	0
COc1ccccc1/C=C/C(=O)N1CCC(c2ccccc2)C1 (stereo not given)	-	0	0	-22.9	0
COc1cc2c(C#N)c(N3CCCC3)nc(N)c2c(N)n1	0	0	34!	0	0
